LDHA inh – qHTS assay for inhibitors of human lactate dehydrogenase | L-lactate dehydrogenase A chain (Homo sapiens), P00338 | purified LDHA, NADH/diaphorase-resazurin fluorescence; active compounds read low | activity change, % (values are at about 110 or 230 µM) | 480,000 compounds, 0.15% hits | AID 1347041, 2019; in the data active = activity change below about -30%; inconclusive = mostly about -25% to -30%
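Resorufin fluorescence (ex540/em590), read at 0 and 20 min after diaphorase/resazurin addition, reports the NADH left after a 5 min room-temperature reaction of 2 nM human LDH5 with 0.06 mM NADH and 0.2 mM pyruvate.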
ERG-DNA inh – qHTS for Small Molecule Inhibitors of the ERG Ets/DNA interaction; Transcriptional regulator ERG (Homo sapiens), P11308; fluorescence polarization, His-ERG Ets domain / labelled DNA; Potency, µM (doses to about 76.9 µM), actives largely listed as inhibitors; 370,000 compounds, 0.028% hits; AID 624246, 2012; active = well fitted inhibition curve with a large enough effect in the polarisation, with a control signal flat; inconclusive = small, poorly fitted or top-dose-only effect, or effect the other way, or a change in a side signal; inactive = no such curve, though single readings can be large or run the other way; the % refers to the polarisation;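 also: polarization taken with two DNA probes labelled with fluorescein and Texas red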
Target sequence (P11308 whole entry, looked up, the tested form may be a part): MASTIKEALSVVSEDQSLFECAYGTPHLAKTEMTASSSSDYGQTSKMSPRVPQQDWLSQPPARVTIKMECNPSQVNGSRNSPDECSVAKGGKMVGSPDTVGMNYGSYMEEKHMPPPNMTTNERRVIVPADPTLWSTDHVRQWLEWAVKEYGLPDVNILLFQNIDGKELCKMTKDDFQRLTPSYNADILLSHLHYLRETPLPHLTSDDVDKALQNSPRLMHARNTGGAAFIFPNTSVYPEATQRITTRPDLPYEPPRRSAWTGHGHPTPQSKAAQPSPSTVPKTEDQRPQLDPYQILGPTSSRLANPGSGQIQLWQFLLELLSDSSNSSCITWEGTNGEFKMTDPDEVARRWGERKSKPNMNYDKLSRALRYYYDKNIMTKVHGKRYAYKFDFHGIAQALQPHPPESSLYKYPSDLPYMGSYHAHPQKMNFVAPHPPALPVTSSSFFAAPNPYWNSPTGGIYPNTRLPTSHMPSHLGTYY
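His-tagged ERG Ets domain (1 uM in the protein solution; 300mM KCl, 50mM Tris-HCl, 1mM EDTA, 1mM DTT, pH 7.5) received compound, then a probe mix of 5 nM fluorescein-DNA and 100nM Texas-615-DNA. Fluorescence polarization was read for both dyes.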
A549 viability – Nrf2 qHTS screen for inhibitors: counterscreen for cytotoxicity. A549 ARE-Fluc cells, CellTiter-Fluor viability, 18-24 h. Potency, µM (highest dose often 46 µM), most hits filed as inhibitors. 390,000 compounds, 0.16% hits. AID 504648, 2011
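A549 ARE-Fluc cells in 5% FBS OPTI-MEM, 5000 cells/well, rested 2 h then exposed to compounds in concentration-response for 18-24 h at 37 °C. Viability by CellTiter-Fluor fluorescence (Ex 405/Em 525) after 30 min; luciferase luminescence (BugLite, 15 min, RT) read afterwards.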
Nrf2 ARE act – qHTS of Nrf2 Activators | AREc32 ARE-luciferase reporter (MCF7-derived line), luminescence, 24 h | Potency, µM (titrated, usually from 46.1 µM), most hits filed as activators | 410,000 compounds, 0.31% hits | AID 624171, 2012; also: nearly all actives have a fitted effect of over 65% in size
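AREc32 cells carrying an ARE-driven firefly luciferase reporter were seeded at 1000 cells/well in OPTI-MEM with 5% FBS, then exposed to compound for 24 hr at 37 deg C. Luminescence was read with Steady-Glo after 30 min at RT.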
ALOX12 inh – Primary qHTS assay for inhibitors of human arachidonate 12S-lipoxygenase (ALOX12): Round 2. Polyunsaturated fatty acid lipoxygenase ALOX12 (Homo sapiens), P18054. purified 12hLO, xylenol orange hydroperoxide absorbance. Potency, µM (doses to about 108 µM), hits mostly inhibitors. 580,000 compounds, 1.1% hits. AID 1671190, 2021
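Hydroperoxide product was detected by ferrous iron/xylenol orange as the 573 to 405 nm absorbance ratio. Arachidonic acid at 40 uM (final) was turned over for 30 min at room temperature by 150 nM human 12hLO, pH 7.0 Hepes buffer, after 15 min compound preincubation.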
Nrf2 block – Nrf2 qHTS screen for inhibitors | A549 ARE-Fluc reporter, luciferase luminescence, 18-24 h | Potency, µM (doses to about 46 µM), hits mostly inhibitors | 360,000 compounds, 2.1% hits; also: nearly all actives have a fitted effect of over 60% in size
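In this cell-based qHTS, ARE-driven firefly luciferase in A549 cells reports Nrf2 activity; the luminescent signal after BugLite lysis is the measured value, with a prior CellTiter-Fluor read for cell health.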
Numbers stand for hits; - = inactive; ? = inconclusive; . = not tested or not shown. Rows were chosen to be rich in hits. Some 2.7% of all compounds tested hit in one or more screens of this group. Unless noted, calls follow the shape of the dose curve; as a rule, active = well fitted curve in the direction sought with a large enough effect; inconclusive = small, poorly fitted or top-dose-only effect, or another doubt; inactive = no such curve, though single readings can be large; an effect the other way counts as inactive or inconclusive.

SMILES | LDHA inh | ERG-DNA inh | A549 viability | Nrf2 ARE act | ALOX12 inh | Nrf2 block
Cc1c(CCC(C)C)c(=O)n2c([nH]c3ccccc32)c1C#N | - | - | - | - | . | ?
Clc1ccc(OCCn2ccnc2)c(Br)c1 | - | - | - | - | 3.2µM | -
O=S(=O)(NCCN1CCOCC1)c1ccc(Cl)c(Cl)c1 | - | - | - | - | - | -
COC(=O)c1ccc(COC(=O)c2ccccc2OC)cc1 | - | - | - | - | - | -
Cc1ccc(NC(=O)c2ccc3c(c2)NC(=O)c2ccccc2S3)cc1 | - | - | ? | - | ? | 16µM
CC(=O)OCC(=O)Nc1ccc([N+](=O)[O-])cc1Cl | - | - | - | - | - | -
CSc1ccccc1C(=O)Nc1c(C)cc(C)cc1C | -32 | . | . | . | - | .
CCCCCC1=CCC/C1=N/NC(=S)NCCOC | - | . | . | . | 39.8µM | .
COCCC(C)NC(=O)Nc1ccc(C#N)cc1 (stereo not drawn) | - | . | . | . | - | .
CCc1sc(C(=O)Nc2ccc(OC)c(S(=O)(=O)N3CCOCC3)c2)cc1C | - | - | - | - | - | ?
Cc1cc(NS(=O)(=O)c2ccc(NC(=S)NC(=O)c3ccccc3)cc2)no1 | - | - | - | - | 16µM | -
Cc1cccc(Nc2nc(N)c([N+](=O)[O-])c(N3CC(C)OC(C)C3)n2)c1 (stereo not drawn) | - | - | ? | - | - | 18.4µM
O=C(Nc1ccccc1O)c1ccc(Cl)cc1 | - | - | - | 12.6µM | - | ?
CC(=O)c1c(C)[nH]c(C(=O)C(C)OC(=O)c2ccc(C)c(O)c2)c1C (stereo not drawn) | - | . | . | . | ? | .
COc1ccccc1N/C=C/c1onc(C)c1[N+](=O)[O-] | - | - | ? | - | - | ?
CCc1cccc2c(C3=CCN(C(=O)CC(C)C)CC3)c[nH]c12 | - | . | . | . | ? | .
NC1CC(c2cc(N3CCN(c4nnc(C(F)(F)F)s4)CC3)ncn2)C1 (stereo not drawn) | . | . | . | . | - | .
Cc1cccc(-n2c(SCC(=O)N3CC(=O)Nc4ccccc43)nc3ccccc3c2=O)c1 | - | - | - | - | - | ?
CC(OC(=O)c1ccc2c(c1)OCCO2)C(=O)NC1CCCCC1C (stereo not drawn) | - | - | - | - | - | 18µM
CCOC(=O)c1c(SCC(=O)Nc2ccc(F)cc2F)nc(=O)[nH]c1C | - | . | . | . | ? | .
COc1ccc(OC)c(-c2nnc3n2N=C(c2ccc(OC)c(OCC4CC4)c2)CS3)c1 | - | . | ? | - | . | 14.6µM
O=C(NCC1OCCc2ccccc21)c1ccc(NC(=O)c2ccccc2Cl)cc1 (stereo not drawn) | - | - | - | - | - | 21µM
Cc1ccc(OCCCCNC(C)c2ccccc2)c(C)c1 (stereo not drawn) | - | - | - | - | 4.47µM | -
Cc1sc(NC(=O)CN2CCOCC2)nc1-c1ccc2c(c1)CCN2S(=O)(=O)c1ccccc1 | - | . | - | - | - | 2.59µM
O=C(Nc1ccc(S(=O)(=O)N(Cc2ccccc2)c2ccccc2)cc1)c1ccc(F)cc1 | - | - | - | - | - | 23µM
SMILES | LDHA inh | ERG-DNA inh | A549 viability | Nrf2 ARE act | ALOX12 inh | Nrf2 block
Cc1ccc(C(=O)N/C(=C\c2ccco2)C(=O)O)cc1 | - | . | . | . | ? | .
Cn1c(-c2cccc([N+](=O)[O-])c2)[n+](C)c2ccccc21 | - | - | - | - | - | ?
COc1cc(OC)c(/C=C/c2ccc3ccccc3[n+]2[O-])c(OC)c1 | - | . | . | . | . | .
Cc1cc(C(=O)OCC(=O)Nc2ccccc2F)c2ccccc2n1 | - | . | . | . | - | .
COc1ccc(-c2noc(-c3ccc(N4CCC(C)CC4)c([N+](=O)[O-])c3)n2)cc1OC | - | - | - | - | - | 21µM
Cc1ccc(CNC(=O)CN2NS(=O)(=O)c3ccccc3C2=O)cc1 | - | . | . | - | 20µM | .
CC(=O)c1cn(CC(=O)Nc2ccccc2C)c2ccccc12 | - | - | - | - | ? | 9.2µM
Cc1nc2ccncc2nc1C | - | . | . | . | - | .
CN1CCN(c2nc(-c3ccccn3)nc3ccccc23)CC1 | - | - | - | - | - | -
Cc1ccc(CSc2nccc(-c3c(C)nc4ccccn34)n2)cc1 | - | - | - | - | - | 8.2µM
